According to PubChem BioAssay (Tox21):
Results filed as inconclusive are left out. Some compounds were tested as several samples or in several runs, with calls that do not always agree. Unmarked numbers belong to inactive results. Active and inactive are the calls of the source. Calls come from the whole dose curve; as a rule, active = well fitted cell-killing curve with a large enough effect in the repeat runs; inconclusive = weak or mixed curves, or effect the other way; inactive = flat fitted curve, though single readings scatter.

assay: cAMP Responsive Elements (CRE) small molecule antagonists, cell-based qHTS assay: qHTS cell viability counter screen (AID 2060913); details: CRE-bla HEK293T viability, CellTiter-Glo luminescence, 5 h; series mostly up to 92.4 µM; viability change, negative = cytotoxic: at the top concentration; note: nearly all actives have a fitted effect of over 40% in size
Source text: U.S. Tox21 Program National Center for Advancing Translational Sciences [NCATS] Division of Preclinical Innovation [DPI] U.S. Environmental Protection Agency [EPA] National Institutes of Environmental Health Sciences [NIEHS] National Toxicology Program [NTP] U.S. Food and Drug Administration [FDA] Tox21 Assay Overview: CREB (cyclic-AMP Responsive Element Binding Protein) is a cellular transcription factor. It binds to certain DNA sequences called cAMP Responsive Elements (CRE) and regulates the transcription of the genes. […] This cell line can be used to find agonists/antagonists of the cyclic AMP signaling pathway. The activation of the report gene under culture conditions can be detected by fluorescence intensity. This cell line has been used to screen the Tox21 10K compound library to identify agonists that induce oxidative stress. The cytotoxicity of the Tox21 compound library against the CRE-bla cell line was tested in parallel by measuring the cell viability using CellTiter-Glo assay (Promega, Madison, WI) in the same wells.
Tox21 Assay Protocol Summary: CRE-bla Hek 293T cells were suspended in assay medium (DMEM containing 10% dialyzed FBS, 0.1 mM NEAA, 1 mM sodium pyruvate and 25 mM HEPES) and dispensed at 2,000 cells/4 uL /well into 1536-well black wall/clear bottom plates using a Multidrop Combi (ThermoFisher Scientific, Waltham, MA) dispenser. After the assay plates were incubated at 37 C/5% CO2 for 18 hrs, 23 nL of compounds dissolved in DMSO, positive controls or DMSO only was transferred to the assay plate by a pintool workstation (Kalypsys, San Diego, CA), followed by addition of 1 uL of 1.25uM NKH477 (0.25 uM as final concentration) in assay medium using a Flying Reagent Dispenser (Aurora Discovery, San Diego, CA). The plates were incubated at 37 C and 5% CO2 for 3 hrs. Then 1 uL of LiveBLAzer B/G FRET substrate (Invitrogen, Carlsbad, CA) was added to each well using Bioraptr Flying Reagent Dispenser (FRD, Aurora Discovery, San Diego, CA). The plates were incubated at room temperature for 2 h, then fluorescence intensities were measured using an Envision plate reader (PerkinElmer, Shelton, CT) at Excitation 405nm, Emission 460nm and 530nm. The % activity was determined from the ratio of 460nm/530nm. For cell viability readout that measures cytotoxicity, 4 uL /well of CellTiter-Glo reagent was added into the assay plates using Bioraptr FRD. After 30 min incubation at room temperature, the luminescence intensity in the assay plates was measured using a ViewLux (PerkinElmer, Shelton, CT) plate reader.
% is set by controls: 0 for no effect and ±100 for the full control effect; potency is the fitted concentration of half-maximal effect.

SMILES | viability change, negative = cytotoxic | Potency
CCCCCCCCCCCCCc1ccccc1 | -11.1% [at 42.5 µM] | –
CC(C)=CC(C)(C)C | 4.94% | –
O=[Se](O)O | 6.01% [at 18.9 µM] | 61.2 µM (active)
O=C(CCBr)N1CCN(C(=O)CCBr)CC1 | -2.25% [at 42.5 µM] | –
COc1ccc(S(=O)(=O)Nc2nnc(CC(C)C)s2)cc1 | -2.35% [at 42.5 µM] | –
O=C1CCCCC1 | – | inactive
CC#N | 7.97% | –
CC(C)(C#N)Nc1nc(Cl)nc(NC2CC2)n1 | -7.89% | –
Cc1ccc(-n2nc(C(C)(C)C)cc2NC(=O)Nc2ccc(OCCN3CCOCC3)c3ccccc23)cc1 | 0.325% [at 42.5 µM] | –
CC(C)C(O)C(C)(C)CO (stereo not given) | -0.179% | –
CCCCCCOC(=O)CCCCCCCC(=O)OCCCCCC | -0.817% | –
CC(=O)NC(Cc1ccccc1)C(=O)O (stereo not given) | 9.67% [at 42.5 µM] | –
C=C1C(=C/C=C2\CCC[C@]3(C)[C@@H]([C@H](C)/C=C/[C@@H](O)C4CC4)CC[C@@H]23)C[C@@H](O)C[C@@H]1O | 0.631% [at 42.5 µM] | –
CCC/C=C/C=O | – | inactive
NC(N)=N/N=C/c1c(Cl)cccc1Cl | -3.42% [at 42.5 µM] | –
O=C(c1ccccc1)C1CCCCC1 | -1.2% | –
Cc1cc(=O)[nH]c(C(C)C)n1 | – | inactive
CC1(C)CC(N)CC(C)(C)N1 | 1.1% | –
CCCn1cnc2c1c(=O)n(CCCCC(C)=O)c(=O)n2C | 0.469% [at 42.5 µM] | –
OCCN1CCNCC1 | – | inactive

SMILES | viability change, negative = cytotoxic | Potency
O=C(CO)[C@@H](O)[C@H](O)[C@@H](O)CO | -1.92% [at 42.5 µM] | –
COc1ccccc1OCC(O)COC(N)=O (stereo not given) | 0.691% [at 42.5 µM] | –
CC(CCc1ccc(O)cc1)NCCc1ccc(O)c(O)c1 (stereo not given) | 8.85% [at 42.5 µM] | –
Cc1cnc(NC(=O)C2=C(O)c3ccccc3S(=O)(=O)N2C)s1 | – | inactive
NC(=Nc1ccccc1)Nc1ccccc1 | – | inactive
CC(=O)OC/C=C(\C)CCC=C(C)C | -6.07% | –
Brc1nc2ccccc2s1 | – | inactive
CS(=O)(=O)Nc1ccc([N+](=O)[O-])cc1Oc1ccccc1 | – | inactive
Cc1cc2c(cc1C(F)(F)F)N(C(=O)Nc1ccc(Oc3cccnc3C)nc1)CC2 | -2.5% | –
CCCCCCCC/C=C\CCCCCCCC(=O)OCCO | 15.7% | –
Cc1cccc(C)c1NC(=O)C(C)N (stereo not given) | -1.14% [at 42.5 µM] | –
CC(=O)c1ccccc1N | -13.8% | –
O=C(O)Cc1ccc(-c2ccccc2)cc1 | 5.25% [at 42.5 µM] | –
CCc1cc(SCc2sc(-c3ccc(C(F)(F)F)cc3)nc2CN2CCN(c3ccc(OC)cc3)CC2)ccc1OCC(=O)O | – | 54.5 µM (active)
C=C(C)C(=O)OCCOC(=O)C(=C)C | – | inactive
O=C(O)Cc1c(Cl)ccc(Cl)c1Cl | 1.56% | –
CN(C)C(=N)N=C(N)N | – | inactive
CNCCc1ccccn1 | -1.75% [at 42.5 µM] | –
CC1(N)CCC(C(C)(C)N)CC1 (stereo not given) | 8.98% | –
